Shown is part of a subset that was picked to be rich in hits.
HT1080 IDH1KD tx = qHTS for induction of synthetic lethality in tumor cells producing 2HG: qHTS for the HT-1080-IDH1KD cell line; HT-1080 IDH1 knockdown viability, ATP luminescence, 48 h; Potency, µM (top dose mostly 46.1 µM), for the others: top-dose activity, negative = toxicity, usual class: cytotoxic; hit rate 2% among 360,000; AID 686971, 2013;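 further: potency means the concentration at half of the fitted maximal effect; 0% = DMSO wells and -100% = cell-free medium wells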
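IDH1KD HT-1080 cells, 750/well, RPMI + 5% FBS; compound pinned after 2 h settling; 48 h, 37 °C; CellTiter-Glo luminescence; % activity normalised to DMSO and no-cell wells; curves fitted, classed by r2 and efficacy.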
ALOX12 inh = Primary qHTS assay for inhibitors of human arachidonate 12S-lipoxygenase (ALOX12): Round 2 | purified 12hLO, xylenol orange hydroperoxide absorbance | Potency, µM (titrated, usually from 108 µM), for inactives: at the highest dose activity change, negative = inhibition, usual class: inhibitors | hit rate 1.1% among 580,000; further: potency means the concentration at half of the fitted maximal effect
Target sequence (P18054 whole entry, looked up): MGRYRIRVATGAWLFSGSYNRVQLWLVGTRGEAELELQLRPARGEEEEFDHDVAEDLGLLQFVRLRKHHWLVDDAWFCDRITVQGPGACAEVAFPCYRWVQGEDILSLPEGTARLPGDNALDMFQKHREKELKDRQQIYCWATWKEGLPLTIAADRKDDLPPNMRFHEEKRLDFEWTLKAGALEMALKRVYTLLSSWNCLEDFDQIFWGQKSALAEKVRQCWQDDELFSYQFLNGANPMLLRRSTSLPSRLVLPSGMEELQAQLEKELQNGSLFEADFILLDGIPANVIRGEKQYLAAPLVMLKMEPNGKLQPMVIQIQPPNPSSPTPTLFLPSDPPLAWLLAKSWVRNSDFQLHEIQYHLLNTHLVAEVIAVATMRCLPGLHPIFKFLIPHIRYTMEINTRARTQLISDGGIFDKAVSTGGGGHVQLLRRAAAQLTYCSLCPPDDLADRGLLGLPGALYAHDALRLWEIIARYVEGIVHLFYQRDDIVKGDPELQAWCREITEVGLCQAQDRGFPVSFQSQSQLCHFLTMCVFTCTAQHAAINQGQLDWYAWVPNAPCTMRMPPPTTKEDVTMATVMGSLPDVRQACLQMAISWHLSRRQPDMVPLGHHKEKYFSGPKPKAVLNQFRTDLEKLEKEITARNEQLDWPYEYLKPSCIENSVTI
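Purified human 12hLO (150 nM final) in 25 mM Hepes, 0.01% Triton X-100, pH 7.0 was preincubated 15 min at room temperature with compound. Then 40 uM arachidonic acid was added, 30 min. Hydroperoxide was read by Fe-XO absorbance ratio 573/405 nm.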
IL1B secr inh = qHTS for Inhibitors of Inflammasome Signaling: IL-1-beta AlphaLISA Primary Screen; THP-1 LPS/ATP IL-1B secretion, AlphaLISA, 16 h; hits give low values; activity change, % at 57.5 µM; hit rate 4.7% among 360,000; AID 743279, 2014; in the data active means activity change below about -50%; inconclusive means mostly about -30% to -49%
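Secreted IL-1B measured by AlphaLISA bead assay after 16 h compound exposure of THP-1 cells; compounds (final up to 57.5 uM) added 1 h before LPS (250 ng/mL) and ATP (1.25 mM) stimulation; lower signal means less secretion.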
HT1080-NT tox = qHTS for induction of synthetic lethality in tumor cells producing 2HG: qHTS for the HT-1080-NT fibrosarcoma cell line | HT-1080-NT fibrosarcoma viability, CellTiter-Glo ATP luminescence, 48 h | Potency, µM (top dose mostly 46.1 µM), without a hit: at the top dose activity, negative = less viability, hits mostly cytotoxic | hit rate 1.6% among 360,000 | AID 686970, 2013;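 further: NT is the 2HG producing partner of a matched IDH1 knockdown line; potency means the concentration at half of the fitted maximal effect; 0% = DMSO-treated cells and -100% = media-only wells without cells; nearly all actives have a fitted effect of over 55% in size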
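Toxicity toward the 2HG-producing NT line was scored as %Activity, normalised to DMSO and no-cell wells, from CellTiter-Glo luminescence after 48 hours' treatment.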
DT40 TDP1 no CPT = qHTS for Inhibitors of human tyrosyl-DNA phosphodiesterase 1 (TDP1): qHTS in cells in absence of CPT; AID 686978, 2013; Potency, µM (titrated, usually from 46.2 µM), inactives show top-dose activity change, negative = growth inhibition, hits mostly inhibitors; hit rate 15% among 420,000; DT40 Tdp1-/- hTDP1 cells, no CPT, ATP luminescence, 48 h; further: potency means the concentration at half of the fitted maximal effect; nearly all actives have a fitted effect of over 55% in size
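Cells were dispensed at 400 per well, compounds added by pin tool, plates incubated ≥48 hr at 37 °C, then CellTiter-Glo added for 30 min at room temperature before luminescence reading. Line: DT40 Tdp1-/- complemented with hTDP1; camptothecin omitted.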
DT40 TDP1 CPT = qHTS for Inhibitors of human tyrosyl-DNA phosphodiesterase 1 (TDP1): qHTS in cells in presence of CPT; chicken DT40 Tdp1-/-;hTDP1 cells + 20 nM CPT, ATP luminescence, 48 h; Potency, µM (highest dose often 46.2 µM), without a hit: top-dose activity change, negative = growth inhibition, usual class: inhibitors; AID 686979, 2013; hit rate 12% among 420,000; further: potency means the concentration at half of the fitted maximal effect; nearly all actives have a fitted effect of over 55% in size
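Chicken DT40 Tdp1-/- cells complemented with human TDP1, 400 cells/well, exposed to compounds plus 20 nM camptothecin for at least 48 h at 37 C; viability read as ATP content by CellTiter-Glo luminescence.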
* hit, by the source's call; i = inactive; ? = inconclusive; . = not tested or not shown; [ ] = dose if it differs, or a comment. Unless noted, the call rests on the fitted dose curve; in most records, active means well fitted curve in the direction sought with a large enough effect; inconclusive means small, poorly fitted or top-dose-only effect, or another doubt; inactive means no such curve, though single readings can be large; an effect the other way counts as inactive or inconclusive. Unless noted, on the % scale 0 is the no-effect control and ±100 the full control effect.

SMILES	HT1080 IDH1KD tx	ALOX12 inh	IL1B secr inh	HT1080-NT tox	DT40 TDP1 no CPT	DT40 TDP1 CPT
CCOC(=O)C1CCCN(C(=O)Cn2ncn3nc(-c4cccs4)cc3c2=O)C1 (stereo not given)	.	6.0%	.	.	.	.
CCOc1ccc(/C=N/NC(=O)COc2ccccc2-c2ccccc2)cc1	?	-17.5%	-4.3	?	?	18.4µM*
Cc1ccc(S(=O)(=O)N2CCCCC2)cc1C(=O)N1C(C)CCCC1C (stereo not given)	10.6%	-4.1%	0.9	1.6%	13µM*	?
CCN(C(=O)C1CCC(CNS(=O)(=O)c2cccc3nsnc23)CC1)c1cccc(C)c1 (stereo not given)	.	-18.5%	.	.	20.6µM*	?
COCOc1cccc(CN2CCC(C)(Oc3cccc(OC)c3)C2)c1 (stereo not given)	4.7%	-6.2%	-24.2	-14.3%	?	18.4µM*
Cc1ccc(OCC(O)CN2CCN(CC(O)COC(C)C)CC2)c(C(C)(C)C)c1 (stereo not given)	?	-4.8%	-24.7	?	?	?
c1coc(CNc2c3c(nc4ccccc24)CCC3)c1	-13.4%	0.1%	-74.3*	-6.6%	23.1µM*	16.4µM*
Nc1cc2c(cc1Cl)-c1ccc([N+](=O)[O-])cc1C2=NO	?	7.5%	2.5	20.5%	7.31µM*	8.2µM*
O=C(Nc1cccc(OC(F)(F)F)c1)C1Cc2c(-c3ccccc3Oc3ccccc3)ccnc2O1 (stereo not given)	?	-6.8%	-10.7	?	?	?
CC(C)CN1C(=O)CO[C@H](c2ccc(NC(=O)c3ccccc3)cc2)[C@H]1CO	.	44.6%[176 µM]	.	.	.	.
CC(=O)c1ccc(NC(=O)CSc2nnc(NC(=O)C3CC3)s2)cc1	20.2%	-1.7%	0.0	4.3%	6.4%	14.9%
COc1ccc(S(=O)(=O)n2oc(=O)cc2-c2ccccc2)cc1	8.0%	?	-7.4	12.5%	-2.6%	-19.1%
CN1CCN(c2ccc(NC(=S)NC(=O)c3cccc4ccccc34)cc2)CC1	-7.2%	28.2µM*	-100.1*	?	11.6µM*	23.1µM*
Cc1ccccc1CN1CCCN(Cc2nnsc2Cl)CC1	.	6.8%	.	.	.	.
N=c1c2ccccc2nnn1-c1ccc(C(F)(F)F)cc1	8.3%	-11.3%	-15.6	7.6%	6.51µM*	?
Cc1ccc(CNC(=O)N2CCc3nnc(C4CC4)n3CC2)cc1	.	-5.0%	.	.	.	.
OC(c1ccccc1)c1nc(-c2ccc(F)c(Cl)c2)cs1 (stereo not given)	?	?	-6.5	?	-39.3%	16.4µM*
CCCOc1ccc2oc(=O)c3c(c2c1)CCCN3C(=O)CN1CCN(c2ncccn2)CC1	18.4%	0.0%	5.5	12.9%	?	18.4µM*
CN(C)c1ccc(CNCCC(Cc2ccccc2)c2ccco2)cc1 (stereo not given)	23.1µM*	-15.6%	-99.4*	18.4µM*	10.3µM*	9.2µM*
Cc1nc(Nc2nc3ccccc3o2)nc(C)c1C(=O)Nc1cccc(C(F)(F)F)c1	.	131.5%	.	.	.	.
CCCc1nc(SCC(=O)N2CCN(c3ccccc3)CC2)c2c(=O)n(C)c(=O)n(C)c2n1	4.4%	11.0%	16.1	-12.1%	7.31µM*	6.51µM*
CC[C@@H]1C/C=C\Cc2ccccc2[C@H](C(=O)C[C@@H](O)CC(C)=O)OC1=O	5.0%	-8.3%	60.6	-1.5%	?	13µM*
COCC(=O)N1CCCC(C(=O)N2CCN(c3ccccc3OC)CC2)CCNC(=O)CC1 (stereo not given)	.	26.5%	.	.	.	.
Cc1cc(SCC(=O)NCc2ccc(Cl)cc2)nc(=O)[nH]1	.	-14.0%	.	.	-13.1%	-2.5%
COc1ccc(N2CCN(Cc3cc(=O)oc4ccc(Cl)cc34)CC2)cc1	-3.2%	-9.9%	0.0	-2.9%	-11.5%	?
SMILES	HT1080 IDH1KD tx	ALOX12 inh	IL1B secr inh	HT1080-NT tox	DT40 TDP1 no CPT	DT40 TDP1 CPT
CCCCCCn1c(=O)n2n(c1=O)C[C@]1(OC(=O)NCc3ccco3)CN(S(=O)(=O)c3ccc(C)cc3)C[C@]1(O)C2	1.0%	-4.8%	-0.5	-0.8%	25.9µM*	?
OC(CN1CCCCC1)Cn1c2ccccc2c2cc(Br)ccc21 (stereo not given)	?	0.0%	-75.4*	23.1µM*	16.4µM*	16.4µM*
c1ccc2c(-c3cc(C4CCNCC4)[nH]n3)cccc2c1	20.6µM*	-8.0%	-24.7	23.1µM*	?	20.6µM*
CC(C)NC(=O)[C@@H]1CSC2c3ccccc3C(=O)N21 (stereo not given in full)	4.4%	0.0%	2.0	1.8%	1.1%	5.2%
O=C(CSc1nnc(-c2cc3ccccc3cc2O)n1Cc1ccco1)c1ccc(F)cc1	?	0.0%	-14.3	-27.2%	16.4µM*	13µM*
Cc1cc(N2CCOCC2)nc2ccc(NC(=O)CCC(=O)N3CCN(c4ccccc4)CC3)cc12	0.0%	-1.3%	14.0	5.2%	?	?
CCOC(=O)C1CCN(CC(=O)N2CCCc3c2c(=O)oc2ccc(OCc4ccccc4)cc32)CC1	.	-18.8%	.	.	-21.6%	-22.4%
Cc1ccc(/C([O-])=C(/C(=S)NCc2ccc3c(c2)OCO3)[n+]2ccc(N(C)C)cc2)c(C)c1	-3.7%	-16.9%	-68.2*	-4.4%	?	?
O=C(NCCc1ccccc1)C1Cc2c(-c3ccccc3Oc3ccccc3)ccnc2O1 (stereo not given)	?	3.1%	-29.0	?	?	16.4µM*
C[C@@]1(O)CCN(C(=O)CN)C[C@@H]1Cc1ccccc1	.	44.2%	.	.	.	.
CN(c1ccccc1)S(=O)(=O)c1ccc(Cl)c(C(=O)Nc2ccccc2N2CCOCC2)c1	-17.9%	-1.7%	18.2	-0.1%	7.31µM*	8.2µM*
COc1ccc(CCC(=O)NCCS(=O)(=O)N2CCN(c3ccccc3OC)CC2)cc1	-2.2%	3.2%	20.0	4.6%	18.4µM*	20.6µM*
COc1ccc(OCC(O)CNCCOc2ccccc2OC)c(C(C)(C)C)c1 (stereo not given)	-13.4%	?	-72.6*	-28.0%	9.2µM*	10.3µM*
Cc1ccc2nc(SCC(=O)Nc3sc4c(c3C#N)CCCC4)[nH]c2c1	.	-11.9%	.	.	.	.
Cc1cc(Cl)ccc1C(O)c1ncc(-c2ccc3ccccc3c2)[nH]1 (stereo not given)	?	?	-22.4	?	?	?
CCCN1C(C(=O)c2ccccc2)=C(OC(=O)c2ccc(OC)cc2)c2ccccc2S1(=O)=O	.	-18.5%	.	.	5.17µM*	5.17µM*
